Screening data from PubChem BioAssay.
CYP2C19 inh: blockers of cytochrome P450 2C19 activity – biochemical, luminescence, ADME assay, primary screen. P33261. CYP2C19 Supersomes, luciferin-H EGE luminescence, 30 min. inhibition, % at 5 µM. 96,000 tested, 21% active;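 active = CYP2C19 inhibition above a set limit at 5 µM in the primary screen, cut at about 50% in these data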
Target sequence (P33261 whole entry, looked up): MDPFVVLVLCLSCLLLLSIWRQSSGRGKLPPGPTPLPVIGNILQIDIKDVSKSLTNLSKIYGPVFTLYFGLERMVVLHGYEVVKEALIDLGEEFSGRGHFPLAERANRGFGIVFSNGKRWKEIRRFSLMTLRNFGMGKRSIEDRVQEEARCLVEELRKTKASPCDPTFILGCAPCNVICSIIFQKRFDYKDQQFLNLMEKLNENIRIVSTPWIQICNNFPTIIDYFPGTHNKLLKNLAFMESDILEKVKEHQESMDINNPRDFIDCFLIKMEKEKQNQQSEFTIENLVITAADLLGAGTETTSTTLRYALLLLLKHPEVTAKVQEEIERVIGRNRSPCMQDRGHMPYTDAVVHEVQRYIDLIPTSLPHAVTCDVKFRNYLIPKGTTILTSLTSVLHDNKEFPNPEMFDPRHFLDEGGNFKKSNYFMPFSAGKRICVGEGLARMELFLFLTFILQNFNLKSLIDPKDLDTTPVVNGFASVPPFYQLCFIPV
CYP2C9 inhib: blockers of cytochrome P450 2C9 activity – biochemical, luminescence, ADME assay, primary screen; CYP2C9 Supersomes, luciferin-H conversion; 96,000 tested, 20% active; inhibition, % at 5 µM; P11712;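 active = blocking of liver enzyme CYP2C9 beyond about 50% at 5 µM, limit read from the data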
Measles CPE: compounds protecting cells from measles virus cytopathic effect, primary screen, measles RdRp inhibitor project, single point, MLSMR library, absorbance; 140,000 tested, 1.5% active; Measles virus-infected cells, CPE protection; protection (pct of control), % at 4 µM; AID 841, 2007; in the data active = protection mostly above about 24%, no sharp cut-off; inactive = mostly below about 26%
CYP2C9 act: human CYP2C9 activators, primary screen, biochemical, luminescence; Cytochrome P450 2C9 (Homo sapiens), P11712; 96,000 tested, 1.4% active; recombinant CYP2C9, luciferin-H conversion; active compounds read high; factor 1 = untreated enzyme, 0 = blocked; activation factor at 5 µM;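 active = activation factor of 2 or more for CYP2C9 at a 5 µM dose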
CYP2C19 activ: human CYP2C19 activators, primary screen, biochemical, luminescence | recombinant CYP2C19, luciferin-H EGE luminescence; active compounds read high; 0 = fully inhibited enzyme, 1 = untreated enzyme | 96,000 tested, under 10 active | Cytochrome P450 2C19 (Homo sapiens), P33261 | AID 1025, 2008 | activation factor at 5 µM;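 active = activation factor of at least 2 at 5 µM in the primary screen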
Of the large screens only hits and unclear results are named; the others gave an inactive call. Sampled rows, rich in hits. Any-hit rate of the full collection: about 22%.

CC(=O)N(CC1CCCO1)c1nnc(-c2cnccn2)s1 (centres undefined)	none
O=C(CCN1CCN(c2ccccc2)CC1)Nc1ccccc1F	CYP2C19 inh 75, CYP2C9 inhib 75
COC(=O)c1ccc(NC(=O)CNS(=O)(=O)c2cccs2)cc1	CYP2C19 inh 65
O=C(Cc1coc(-c2ccc(F)cc2)n1)NC1CCCCC1	CYP2C19 inh 51, CYP2C9 inhib 60
CN(C)C(=O)COC(=O)c1ccccc1Nc1ccc(SC(F)F)cc1	none (no result: CYP2C19 inh, CYP2C9 inhib, CYP2C9 act, CYP2C19 activ)
COc1ccc(N2CC(O)=C(c3nc4ccccc4s3)C2=N)c(OC)c1	CYP2C19 inh 55.2
Cn1cnnc1SCc1ccc(C(=O)n2ncc(C#N)c2N)cc1	none
CCN(CC)S(=O)(=O)c1csc(C(=O)NCc2ccccc2)c1	none
COc1ccc(Cl)cc1NC(=O)C(C)Sc1n[nH]c(N)n1 (centres undefined)	CYP2C9 act 2.3
CC(=O)Nc1ccc(SCC(=O)c2cc(C)n(CC(F)(F)F)c2C)cc1	CYP2C19 inh 93, CYP2C9 inhib 58
O=c1c2cc3c(cc2[nH]c(=S)n1CCN1CCOCC1)OCO3	none
c1ccc2c(CCNc3ncnc4nc[nH]c34)c[nH]c2c1	CYP2C19 inh 82.7
O=C(CCCOc1ccccc1)Nc1nncs1	CYP2C19 inh 97, CYP2C9 inhib 83
Cc1ccc(NS(=O)(=O)c2cc(-c3n[nH]c(=O)c4ccccc34)ccc2C)cc1	none (no result: CYP2C19 inh, CYP2C9 inhib, CYP2C9 act, CYP2C19 activ)
CCn1c(COc2ccccc2C)nnc1SCC(=O)NC1CCCC1	none
COc1ccc(-c2nnc(NC(=O)c3cc(Cl)ccc3Cl)o2)cc1	none
CCOC(=O)c1sc(C)c2c1NC(C)(c1cccs1)NC2=O (centres undefined)	CYP2C9 inhib 63
COc1ccc(-c2nnc(-c3ccc(N(C)C)cc3)o2)cc1	none
CCCn1c(=O)c(C(=O)Nc2ccccc2C(=O)OCC)c(O)c2ccccc21	none
CCNC(=O)CN(c1ccc(C)cc1)S(=O)(=O)c1ccccc1	none
COc1ccccc1C(=O)OCC(=O)Nc1ccc(OC(F)F)cc1	CYP2C19 inh 53.2
CC(C)(C)SCCNC(=O)c1ccc(NS(C)(=O)=O)cc1	none
O=C(OC(C(=O)NC1CCCC1)c1ccccc1F)c1ccco1 (centres undefined)	CYP2C9 inhib 69
O=C(CCN1C(=O)C2CC=C(Cl)CC2C1=O)Nc1ccccc1O (centres undefined)	CYP2C19 inh 59
CCCCNS(=O)(=O)c1ccc2nc(SCC(=O)Nc3cccc(F)c3)[nH]c2c1	none (no result: CYP2C19 inh, CYP2C9 inhib, CYP2C9 act, CYP2C19 activ)
Brc1ccc(OCCOc2cccc3cccnc23)cc1	none (no result: CYP2C19 inh, CYP2C9 inhib, CYP2C9 act, CYP2C19 activ)
Nc1nc2c(s1)C(=O)CC(c1ccccc1)C2 (centres undefined)	none
C=CCN(CC=C)S(=O)(=O)c1ccc(NC(=S)NC(=O)c2ccc(-c3ccccc3)cc2)cc1	CYP2C9 inhib 61.6
CCN(CC)C(=O)CSc1nc2ccccc2c(=O)n1-c1ccccc1OC	CYP2C9 inhib 53
Cc1nnc(NC(=O)Cc2cccs2)s1	none
CCOC(=O)C1=C(CSc2nccn2C)NC(=O)NC1c1cc(C)ccc1C (centres undefined)	none
N#Cc1nc(-c2ccccc2F)oc1NC1CCCCC1	none
O=C(COC(=O)CNC(=O)c1ccccc1F)NCCC1=CCCCC1	none (no result: CYP2C19 inh, CYP2C9 inhib, CYP2C9 act, CYP2C19 activ)
O=C(OCCN1CCCCC1)c1ccccc1Cl	CYP2C19 inh 60
COc1ccc(-c2cn(/N=C/c3ccc(Cl)cc3Cl)c(N)n2)cc1	CYP2C19 inh 74, CYP2C9 inhib 72
Nc1c(C(=O)c2ccccc2)oc2ccc(Br)cc12	CYP2C19 inh 70
COC(=O)C1CCN(c2nc3ccccc3nc2C(C#N)C(=O)OCC(C)C)CC1 (centres undefined)	none
COc1ccccc1-n1cnnc1SCC(=O)c1ccc[nH]1	CYP2C19 inh 59
CS(=O)(=O)c1cccc(C(=O)NC(c2ccccc2)c2ccccc2)c1	CYP2C19 inh 74.6, CYP2C9 inhib 97.1
